# Measurements as given in the supplement of paper PMC6555819.
# Tests used:
# Experiment in all cases: PBM binding z-score (relative to random genomic background probes); higher = stronger binding; sequences stand for … in GC…GCGATTGACAGCGTAGAATGAAGG
# [1] = test system: FXR:RXRa (NR concentration 270 nM, RXRa partner concentration 90 nM)
# In short: (§1)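 Scanned fluorescence from custom Agilent 4×180K protein-binding microarrays was regression-normalized. Binding z-scores use random background probes as reference. Ligand-free nuclear receptor dimers were incubated on the arrays for 1 h and detected with antibodies against each partner (one per run).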
# [2] = test system: LXRa:RXRa (NR concentration 270 nM, RXRa partner concentration 90 nM)
# In short: as §1
# [3] = test system: LXRa homodimer (NR concentration 270 nM)
# In short: as §1
# [4] = test system: LXRb:RXRa (NR concentration 270 nM, RXRa partner concentration 90 nM)
# In short: as §1
# [5] = test system: LXRb homodimer (NR concentration 270 nM)
# In short: as §1
# [6] = test system: PPARa:RXRa (NR concentration 270 nM, RXRa partner concentration 90 nM)
# In short: as §1
# [7] = test system: PPARg:RXRa 270nM:90nM, anti-RXR (NR concentration 270 nM, RXRa partner concentration 90 nM)
# In short: as §1
# [8] = test system: PPARg:RXRa 30nM:10nM, anti-RXR (NR concentration 30 nM, RXRa partner concentration 10 nM)
# In short: as §1
# [9] = test system: PPARg:RXRa 90nM:30nM, anti-RXR (NR concentration 90 nM, RXRa partner concentration 30 nM)
# In short: as §1
# [10] = test system: PPARg:RXRa DBDmut IVT, anti-RXR (DBD mutation: RXRa K156A/R161A, NR concentration 270 nM, RXRa partner concentration 90 nM)
# In short: as §1
# [11] = test system: PPARg:RXRa IVT, anti-PPARg (NR concentration 270 nM, RXRa partner concentration 90 nM)
# In short: as §1
# [12] = test system: PPARg DBDmut:RXRa IVT, anti-PPARg (DBD mutation: PPARg1 K132A/R137A, NR concentration 270 nM, RXRa partner concentration 90 nM)
# In short: as §1
# [13] = test system: PPARg DBDmut IVT, anti-PPARg (DBD mutation: PPARg1 K132A/R137A, NR concentration 270 nM)
# In short: as §1
# [14] = test system: PPARg homodimer (NR concentration 180 nM)
# In short: as §1
# [15] = test system: PXR:RXRa (NR concentration 270 nM, RXRa partner concentration 90 nM)
# In short: as §1
# [16] = test system: PXR homodimer (NR concentration 270 nM)
# In short: as §1
# [17] = test system: RARa:RXR (NR concentration 270 nM, RXRa partner concentration 90 nM)
# In short: as §1
# [18] = test system: RARa homodimer (NR concentration 270 nM)
# In short: as §1
# [19] = test system: RARb:RXRa (NR concentration 270 nM, RXRa partner concentration 90 nM)
# In short: as §1
sequence,measurement,setting,value
AGTCAAAGTTCATCTGGGTAACGTAAGATATGCT,PBM binding z-score,[1],6.32
same,PBM binding z-score,[2],6.01
same,PBM binding z-score,[3],5.7
same,PBM binding z-score,[4],4.05
same,PBM binding z-score,[5],1.69
same,PBM binding z-score,[6],4.98
same,PBM binding z-score,[7],6.09
same,PBM binding z-score,[8],3.73
same,PBM binding z-score,[9],5.62
same,PBM binding z-score,[10],1.05
same,PBM binding z-score,[11],3.77
same,PBM binding z-score,[12],0.881
same,PBM binding z-score,[13],0.701
same,PBM binding z-score,[14],2.39
same,PBM binding z-score,[15],5.16
same,PBM binding z-score,[16],5.32
same,PBM binding z-score,[17],3.69
same,PBM binding z-score,[18],1.4
same,PBM binding z-score,[19],4.81
CCTACTGGGCCAAGCTCATTGATCAGTCAAAGCA,PBM binding z-score,[1],-0.645
same,PBM binding z-score,[2],-0.823
same,PBM binding z-score,[3],-0.557
same,PBM binding z-score,[4],-0.699
same,PBM binding z-score,[5],-1.01
same,PBM binding z-score,[6],0.0972
same,PBM binding z-score,[7],0.223
same,PBM binding z-score,[8],-0.794
same,PBM binding z-score,[9],-0.165
same,PBM binding z-score,[10],4.44
same,PBM binding z-score,[11],2.91
same,PBM binding z-score,[12],-0.901
same,PBM binding z-score,[13],-1.44
same,PBM binding z-score,[14],-0.727
same,PBM binding z-score,[15],-0.626
same,PBM binding z-score,[16],-0.809
same,PBM binding z-score,[17],-0.399
same,PBM binding z-score,[18],-1.2
same,PBM binding z-score,[19],-0.112
CAAACTAGGTCACGAAAGGTCAAAATCGAATGAC,PBM binding z-score,[1],7.3
same,PBM binding z-score,[2],8.11
same,PBM binding z-score,[3],7.47
same,PBM binding z-score,[4],7.37
same,PBM binding z-score,[5],2.57
same,PBM binding z-score,[6],6.41
same,PBM binding z-score,[7],8.29
same,PBM binding z-score,[8],6.67
same,PBM binding z-score,[9],8.42
same,PBM binding z-score,[10],8.56
same,PBM binding z-score,[11],8.77
same,PBM binding z-score,[12],2.54
same,PBM binding z-score,[13],2.48
same,PBM binding z-score,[14],5.97
same,PBM binding z-score,[15],6.92
same,PBM binding z-score,[16],3.06
same,PBM binding z-score,[17],7.6
same,PBM binding z-score,[18],4.93
same,PBM binding z-score,[19],5.41
CGTCCAAGGTCAGAGAGGTCAGTGACTGCCGAGT,PBM binding z-score,[1],6.33
same,PBM binding z-score,[2],5.11
same,PBM binding z-score,[3],3.23
same,PBM binding z-score,[4],4.11
same,PBM binding z-score,[5],0.108
same,PBM binding z-score,[6],4.74
same,PBM binding z-score,[7],4.2
same,PBM binding z-score,[8],1
same,PBM binding z-score,[9],2.64
same,PBM binding z-score,[10],3.1
same,PBM binding z-score,[11],3.54
same,PBM binding z-score,[12],-0.0571
same,PBM binding z-score,[13],-1.2
same,PBM binding z-score,[14],5.16
same,PBM binding z-score,[15],6.06
same,PBM binding z-score,[16],11.3
same,PBM binding z-score,[17],5.75
same,PBM binding z-score,[18],2.55
same,PBM binding z-score,[19],5.28
CGTCCAAGGTCAGAGAGGTCAGTGTATGCCGAGT,PBM binding z-score,[1],6.02
same,PBM binding z-score,[2],5.1
same,PBM binding z-score,[3],3.33
same,PBM binding z-score,[4],4.4
same,PBM binding z-score,[5],0.458
same,PBM binding z-score,[6],4.71
same,PBM binding z-score,[7],3.98
same,PBM binding z-score,[8],0.927
same,PBM binding z-score,[9],2.53
same,PBM binding z-score,[10],2.75
same,PBM binding z-score,[11],3.39
same,PBM binding z-score,[12],-0.0469
same,PBM binding z-score,[13],0.446
same,PBM binding z-score,[14],3.62
same,PBM binding z-score,[15],5.92
same,PBM binding z-score,[16],12.1
same,PBM binding z-score,[17],5.19
same,PBM binding z-score,[18],1.5
same,PBM binding z-score,[19],5.16
CGCACTAGGTCATTGACAGGACAGTGAATAGTAA,PBM binding z-score,[1],4.64
same,PBM binding z-score,[2],3.31
same,PBM binding z-score,[3],0.73
same,PBM binding z-score,[4],2.31
same,PBM binding z-score,[5],0.424
same,PBM binding z-score,[6],4.38
same,PBM binding z-score,[7],5.96
same,PBM binding z-score,[8],3.36
same,PBM binding z-score,[9],5.26
same,PBM binding z-score,[10],8.05
same,PBM binding z-score,[11],8.26
same,PBM binding z-score,[12],3.67
same,PBM binding z-score,[13],3.71
same,PBM binding z-score,[14],2.42
same,PBM binding z-score,[15],1.82
same,PBM binding z-score,[16],0.54
same,PBM binding z-score,[17],2.55
same,PBM binding z-score,[18],0.834
same,PBM binding z-score,[19],3.81
